# Results reported in PubChem BioAssay (Tox21).
# “And” between values parts separate entries of the source, which are not always exact repeats. Identical values can stand only once. Results filed as inconclusive are left out. Where a call stands in place of a potency, no number is given. The source holds several records for some structures; these can differ, active in one and inactive in another. The source made the active and inactive calls. Unless noted, calls come from the whole dose curve; as a rule, active = well fitted curve in the direction sought with a large enough effect in the repeat runs; inconclusive = weak or mixed curves; inactive = no such curve, though single readings can be large; an effect the other way counts as inactive or inconclusive.
# How the values were obtained:
# [1] = qHTS assay to identify small molecule agonists of the NFkB signaling pathway (AID 1159509; active = well fitted curve in the direction sought with a large enough effect in the signal ratio in the repeat runs, not every such curve was filed as active; the % refers to the signal ratio; note: series mostly up to about 61 µM)
# In short: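 Beta-lactamase reporter assay run in quantitative high-throughput format on an NF-kB-responsive ME-180 line, with 5 hr compound treatment and a FRET-based blue/green fluorescence readout.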
# [2] = qHTS assay to identify small molecule agonists of the endoplasmic reticulum stress response signaling pathway - cell viability counter screen (AID 1159517; calls by dose curve;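 note: HeLa cells carrying an ER stress response element beta-lactamase reporter; series mostly up to about 61 µM; nearly all actives have a fitted effect of over 50% in size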)
# In short: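 Steps: seed 1,500 ESRE-bla HeLa cells per well; incubate overnight at 37 C, 5% CO2; add compounds in DMSO for 5 hr; run FRET substrate 2 hr RT; add CellTiter-Glo, wait 30 min, read luminescence.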
# [3] = qHTS assay to identify small molecule antagonists of the retinoid-related orphan receptor gamma (ROR-gamma) signaling pathway - cell viability counter screen (AID 1159520); note: nearly all actives have a fitted effect of over 50% in size; note: potency is the fitted concentration of half-maximal effect
# In short: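 Tet-on ROR gamma CHO cells were given compounds for 2 hr, then doxycycline hyclate at 1 uM final, and incubated 16 hr at 37 C. Viability was measured as ATP content by CellTiter-Glo luminescence.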
# [4] = qHTS assay to identify small molecule agonists of the AP-1 signaling pathway - cell viability counter screen (AID 1159525; calls by dose curve; note: nearly all actives have a fitted effect of over 55% in size)
# In short: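 Same-well cytotoxicity counter screen of the Tox21 10K library in ME-180 cells. The readout is ATP-dependent luminescence after 5 h compound treatment. Data are normalised to DMSO and tetra n-octyl ammonium bromide controls.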
# [5] = qHTS assay to identify small molecule agonists of the RXR signaling pathway - cell viability counter screen (AID 1159529);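 note: HEK 293T cells carrying an RXR-alpha UAS beta-lactamase reporter; series mostly up to about 77 µM; nearly all actives have a fitted effect of over 50% in size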
# In short: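 In this parallel viability measure, GeneBLAzer RXR-alpha HEK 293T cells (2% charcoal-stripped FBS) were given a 5 hr preincubation, treated with compounds 16 hr at 37 C, and read by CellTiter-Glo luminescence.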
# [6] = qHTS assay to identify small molecule antagonists of the retinoid acid receptor (RAR) signaling pathway - cell viability counter screen (AID 1159551); note: nearly all actives have a fitted effect of over 35% in size; note: potency is the fitted concentration of half-maximal effect
# In short: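 ATP-based viability, C3RL4 cells, 6 h at 37 C with 1 uM final retinol co-added after compound; luminescence read 30 min post CellTiter-Glo, RT.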
# [7] = qHTS assay to identify small molecule antagonists of the retinoic acid receptor (RAR) signaling pathway (AID 1159552; note: nearly all actives have a fitted effect of over 50% in size)
# In short: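 C3RL4 RARE-luc cells, overnight plating; retinol 1 uM final added right after compound; 6 hr 37 C; luciferase read at 30 min RT.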
# [8] = target: Nuclear receptor ROR-gamma (Homo sapiens) (UniProt P51449); assay: qHTS assay to identify small molecule antagonists of the retinoid-related orphan receptor gamma (ROR-gamma) signaling pathway (AID 1159521; note: nearly all actives have a fitted effect of over 50% in size; note: potency is the fitted concentration of half-maximal effect)
# In short: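 Decreased RORE-driven luciferase luminescence indicates antagonism. Tet-on RORγ CHO cells received compound, then 1 uM final doxycycline 2 h later; signal read after 16 h incubation.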
# [9] = qHTS assay to identify small molecule agonists of the retinoic acid receptor (RAR) signaling pathway (AID 1159553)
# In short: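 Quantitative high-throughput format: the Tox21 10K library was tested on C3RL4 RARE-luciferase cells for 6 hr at 37 C and 5% CO2, with luminescence measured after a 30 min room-temperature reagent step.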
# [10] = qHTS assay to identify small molecule agonists of the vitamin D receptor (VDR) signaling pathway - cell viability counter screen (AID 743224); note: nearly all actives have a fitted effect of over 50% in size; note: potency is the fitted concentration of half-maximal effect; for activity change, negative = cytotoxicity: series mostly up to about 63 µM
# In short: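 Compounds were pin-transferred onto VDR-bla cells plated 4 h earlier; following 16 h incubation at 37C, cell viability was quantified by CellTiter-Glo luminescence after 30 min at room temperature.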
# [11] = qHTS assay to identify small molecule antagonists of the vitamin D receptor (VDR) signaling pathway - cell viability counter screen (AID 743225); note: nearly all actives have a fitted effect of over 50% in size
# In short: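 Parallel cytotoxicity test: VDR-UAS-bla HEK 293T, 3 nM (final) 1-alpha,25-dihydroxyvitamin D3 with test compound, 16 h, 37C. Endpoint is CellTiter-Glo luminescence in the same wells.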
# [12] = qHTS assay to identify small molecule agonists of the AP-1 signaling pathway (AID 1159526; calls by dose curve)
# [13] = qHTS assay to identify small molecule antagonists of the estrogen related receptor (ERR) signaling pathway - cell viability counter screen (AID 1224818);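 note: series mostly up to about 46 µM; viability measured after 17.5 h of compound exposure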
# In short: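 Quantitative high-throughput viability counter screen in ERR cells. Compounds (DMSO) incubated 17.5 h at 37 C; read-out was CellTiter-Fluor fluorescence.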
# [14] = qHTS assay to identify small molecule antagonists of the estrogen related receptor (ERR) signaling pathway (AID 1224819)
# In short: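 ERR reporter cell line (NTP) plated at 2,000 cells/well, settled 6 h at 37C/5% CO2, then exposed to LOPAC compounds for 18 h at 37C. One-Glo luciferase luminescence read after 30 min at room temperature.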
# [15] = qHTS assay to identify small molecule agonists of the estrogen related receptor (ERR) signaling pathway (AID 1224820)
# In short: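 Following a 6 h settling period, 2,000 ERR cells per well receive DMSO-dissolved compounds by pin tool and incubate 18 h at 37 C; agonist activity is scored from One-Glo luminescence read 30 min post-addition.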
# [16] = qHTS assay to identify small molecule antagonists of the estrogen related receptor signaling pathway with the pleiotropic PPARgamma coactivator (PGC) cell viability counter screen (AID 1224822; note: series mostly up to about 46 µM)
# In short: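 Cytotoxicity in the PGC/ERR cell line is assessed with CellTiter-Fluor, read as fluorescence intensity 30 min after reagent addition, following 17.5 h compound treatment at 37 C.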
# [17] = qHTS assay to identify small molecule agonists of the estrogen related receptor signaling pathway with the pleiotropic PPARgamma coactivator (PGC) (AID 1224823)
# In short: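 In this quantitative high-throughput screen, an 18 h, 37 C treatment of PGC/ERR cells with compounds in DMSO preceded a One-Glo luminescence read taken after 30 min at room temperature.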
# [18] = target: Retinoic acid receptor RXR-alpha (Homo sapiens) (UniProt P19793); assay: qHTS assay to identify small molecule agonists of the RXR signaling pathway (AID 1159527; calls by dose curve; note: nearly all actives have a fitted effect of over 35% in size)
# In short: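 16 hr incubation of compound-treated RXR-alpha-UAS-bla HEK 293T cells (2% charcoal-stripped FBS, 37 C) preceded a 2 hr room-temperature LiveBLAzer FRET substrate step and blue/green fluorescence measurement.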
# Sequence of Retinoic acid receptor RXR-alpha (Homo sapiens) (P19793 whole entry, looked up): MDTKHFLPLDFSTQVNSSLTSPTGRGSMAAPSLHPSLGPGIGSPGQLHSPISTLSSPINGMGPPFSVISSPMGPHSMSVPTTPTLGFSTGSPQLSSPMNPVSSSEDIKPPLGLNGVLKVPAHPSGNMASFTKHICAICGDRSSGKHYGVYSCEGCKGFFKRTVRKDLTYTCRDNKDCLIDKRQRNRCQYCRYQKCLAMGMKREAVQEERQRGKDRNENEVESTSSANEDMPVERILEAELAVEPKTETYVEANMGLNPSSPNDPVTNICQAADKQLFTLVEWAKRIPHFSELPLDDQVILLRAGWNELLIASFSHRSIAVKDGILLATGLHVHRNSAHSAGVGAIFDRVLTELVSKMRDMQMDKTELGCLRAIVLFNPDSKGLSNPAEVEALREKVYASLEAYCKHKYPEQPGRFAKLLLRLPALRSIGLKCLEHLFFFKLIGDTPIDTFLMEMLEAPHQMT
structure (smiles),measurement,setting,value
Nc1ccc(N=Nc2ccc(-c3ccc(N=Nc4c(S(=O)(=O)O)cc5cc(S(=O)(=O)O)c(N=Nc6ccccc6)c(O)c5c4N)cc3)cc2)c(N)c1,outcome,[1],inactive
same,Potency,[2],inactive
same,Potency,[3],15.7 µM (active)
same,Potency,[4],inactive
same,Potency,[5],inactive
same,Potency,[6],15.7 µM (active)
same,Potency,[7],inactive
OC(c1ccc(Cl)cc1)(c1ccc(Cl)cc1)c1cccnc1,outcome,[1],inactive
same,Potency,[2],inactive
same,Potency,[8],54.5 µM (active)
same,Potency,[4],inactive
same,Potency,[5],inactive
same,Potency,[6],inactive
same,Potency,[7],inactive
same,Potency,[9],inactive
CCCCOC(=O)c1ccccc1C(=O)OCc1ccccc1,Potency,[10],inactive
same,Potency,[11],inactive
same,outcome,[1],inactive
same,Potency,[2],inactive
same,Potency,[3],inactive
same,Potency,[8],inactive
same,outcome,[12],inactive
same,Potency,[5],inactive
same,Potency,[6],inactive
same,Potency,[7],inactive
same,Potency,[9],inactive
same,outcome,[13],inactive
same,outcome,[14],inactive
same,outcome,[15],inactive
same,Potency,[16],inactive
same,outcome,[17],inactive
C=CC(=O)OCC(C)C,Potency,[10],inactive
same,Potency,[11],inactive
same,outcome,[1],inactive
same,Potency,[2],inactive
same,Potency,[3],inactive
same,Potency,[8],inactive
same,outcome,[12],inactive
same,Potency,[18],inactive
same,Potency,[5],inactive
same,Potency,[6],inactive
CO[C@@H]1[C@H](OC(=O)NC(=O)CCl)CC[C@]2(CO2)[C@H]1[C@@]1(C)O[C@@H]1CC=C(C)C,Potency,[10],inactive
same,Potency,[11],inactive
same,outcome,[1],inactive
same,"activity change, negative = cytotoxicity",[5],-19.4% [at 15.8 µM] (inactive)
same,"activity change, negative = cytotoxicity",[6],2.96% [at 19 µM] (inactive)
same,"activity, negative = inhibition",[7],1.57% [at 19 µM] (inactive)
same,Potency,[9],inactive
C(=NC1CCCCC1)=NC1CCCCC1,Potency,[10],inactive and 24.5 µM (active)
same,Potency,[11],inactive
same,outcome,[1],inactive
same,Potency,[2],inactive
same,Potency,[8],inactive
same,Potency,[4],inactive
same,outcome,[12],inactive
same,Potency,[5],inactive
same,Potency,[6],inactive
same,Potency,[7],inactive
O=NN1CCNCC1,Potency,[10],inactive
same,outcome,[1],inactive
same,Potency,[2],inactive
same,Potency,[3],inactive
same,Potency,[4],inactive
same,outcome,[12],inactive
same,Potency,[18],inactive
same,Potency,[5],inactive
same,Potency,[6],inactive
same,Potency,[7],inactive
same,Potency,[9],inactive
COC(=O)C(Cl)C(=O)OC,Potency,[10],inactive
same,Potency,[11],inactive
same,outcome,[1],inactive
same,Potency,[2],inactive
same,Potency,[8],inactive
same,Potency,[4],inactive
same,outcome,[12],inactive
same,Potency,[18],inactive
same,Potency,[5],inactive
same,Potency,[6],inactive
same,Potency,[7],inactive
same,Potency,[9],inactive
CC(C)N(C(=O)COc1nnc(C(F)(F)F)s1)c1ccc(F)cc1,Potency,[11],inactive
same,outcome,[1],inactive
same,Potency,[3],inactive
same,Potency,[4],inactive
same,outcome,[12],inactive
same,Potency,[6],inactive
same,Potency,[7],inactive
CNP(=O)(OC)Oc1ccc(C(C)(C)C)cc1Cl (stereo not drawn),Potency,[10],inactive
same,Potency,[11],inactive
same,outcome,[1],inactive
same,Potency,[2],inactive
same,Potency,[4],inactive
same,outcome,[12],inactive
same,Potency,[6],inactive
same,Potency,[7],inactive
same,Potency,[9],inactive
c1cc2ccc3cccc4ccc(c1)c2c34,outcome,[1],inactive
same,Potency,[3],inactive
same,Potency,[8],inactive
same,outcome,[12],inactive
same,Potency,[6],inactive
same,Potency,[7],inactive
same,Potency,[9],inactive
same,outcome,[13],inactive
same,outcome,[15],inactive
same,Potency,[16],inactive
same,outcome,[17],inactive
